Reference: the supplement of paper PMC8387472

Legend:
Assay in all cases: fraction of edited reads among all mapped reads; higher = more Cas9 editing
Settings in all cases: mESC; 2uM; 72 h treatment, harvest day 5
[1] = compound: CC(=O)O/N=C1\C(=O)N(Cc2cc(Cl)ccc2Cl)c2ccc(Cl)cc21
[2] = compound: CC(C)(C#N)c1ccc(N2C(=O)OCc3cnc4ccc(-c5cnc6ccccc6c5)cc4c32)cc1
[3] = compound: CCCCOc1c(C(=O)c2c(F)cc(C)cc2F)c[nH]c2nncc1-2
[4] = compound: CCN1CCN(CC(=O)Nc2ccc(-c3cccc4c(=O)cc(N5CCOCC5)oc34)c3sc4ccccc4c23)CC1
[5] = compound: CCc1c2c(nc3ccc(OC(=O)N4CCC(N5CCCCC5)CC4)cc13)-c1cc3c(c(=O)n1C2)COC(=O)[C@]3(O)CC [Irinotecan HCl Trihydrate]
[6] = compound: CCn1c(=O)c(-c2ccc(Cl)cc2Cl)cc2cnc(Nc3ccc(N4CCNCC4)c(F)c3)nc21
[7] = compound: CNc1ccc([N+](=O)[O-])c(Nc2ccc3[nH]ncc3c2)n1
Rifapentine = compound: CO[C@H]1/C=C/O[C@@]2(C)Oc3c(C)c(O)c4c(O)c(c(/C=N/N5CCN(C6CCCC6)CC5)c(O)c4c3C2=O)NC(=O)/C(C)=C\C=C\[C@H](C)[C@H](O)[C@@H](C)[C@@H](O)[C@@H](C)[C@H](OC(C)=O)[C@@H]1C [Rifapentine]
[8] = compound: COc1ccccc1-c1cc(Nc2cccc(CS(N)(=O)=O)c2)ncn1
[9] = compound: C[C@@H]1CN(CC(=O)Nc2ccc3c(c2)Cc2cccc(-c4cc(=O)cc(N5CCOCC5)o4)c2S3)C[C@H](C)O1

Target	fraction of edited reads among all mapped reads [1]	fraction of edited reads among all mapped reads [2]	fraction of edited reads among all mapped reads [3]	fraction of edited reads among all mapped reads [4]	fraction of edited reads among all mapped reads [5]	fraction of edited reads among all mapped reads [6]	fraction of edited reads among all mapped reads [7]	fraction of edited reads among all mapped reads (Rifapentine)	fraction of edited reads among all mapped reads [8]	fraction of edited reads among all mapped reads [9]
34.0 (DMSO control at this site: 1-bp insertion 0.184, MH deletion 0.385, edited 0.103) ATTATAGGACCCTGAGGGAGCAGAGATGTGGGAATGGGGGCCGAGCCAATTGTGATGTAAG	0.119	0.107	0.0942	0.0488	0.159	0.0937	0.114	0.157	0.129	0.0719
4.0 (DMSO control at this site: 1-bp insertion 0.146, MH deletion 0.523, edited 0.125) ACGCCTTAGTGCACGAGTGACGGGATAATGTGGTCTCAGGTAATTGATAGGCTTCCAACTT	0.157	0.149	0.155	0.0719	0.194	0.136	0.182	0.243	0.188	0.0881
42.0 (DMSO control at this site: 1-bp insertion 0.145, MH deletion 0.655, edited 0.132) GGGCTAAACCTATGAGCACAGTAGAACTAAGGGTGGGTGGTGTAGCTAAAGAACTTGACCA	0.151	0.153	0.161	0.0618	0.191	0.139	0.184	0.27	0.187	0.0909
32.0 (DMSO control at this site: 1-bp insertion 0.03, MH deletion 0.85, edited 0.898) AGAAGTCCAGGATCAGGGGGACTGGGGTCGGGAGGGTGGGGCAGGAAGGAAGCCAGAATCA	0.893	0.917	0.893	0.793	0.944	0.929	0.921	0.946	0.934	0.841
2.0 (DMSO control at this site: 1-bp insertion 0.364, MH deletion 0.356, edited 0.125) GGTGCCCCCGAGACCTACGCGAACCGAAATCGATGTCCGGTGCGCAAGCAGGGCTGGCGTC	0.141	0.129	0.143	0.0564	0.191	0.14	0.176	0.228	0.172	0.121
39.0 (DMSO control at this site: 1-bp insertion 0.328, MH deletion 0.371, edited 0.204) CTGCACAGTCACTTAGGATAGGAGAAGATGATGTATAGGGTTTAGTGGGAGATGTTGCAAG	0.191	0.182	0.214	0.0792	0.252	0.192	0.223	0.335	0.248	0.191
41.0 (DMSO control at this site: 1-bp insertion 0.022, MH deletion 0.754, edited 0.115) AAAGAGACAGCAGGTATGAATCCATCTTCCTGACCCTTGGGACCAGCCGGGGCAGTGAAGC	0.135	0.15	0.152	0.0542	0.19	0.126	0.162	0.23	0.171	0.0671
44.0 (DMSO control at this site: 1-bp insertion 0.181, MH deletion 0.512, edited 0.123) ACACATACCTTCTTCGAGGCAGCCAGCATGATGAGACAGGTCTCCCACAAACACATCGTGT	0.149	0.14	0.157	0.0618	0.202	0.138	0.17	0.251	0.195	0.111
38.0 (DMSO control at this site: 1-bp insertion 0.063, MH deletion 0.487, edited 0.17) GGGCTGGGTGCTAAAATGAGGAGCTCCAAGAAGACTGAGGTGAACCTGGAGGCCCCTGAGC	0.178	0.169	0.188	0.0737	0.243	0.147	0.206	0.26	0.204	0.107
35.0 (DMSO control at this site: 1-bp insertion 0.01, MH deletion 0.72, edited 0.098) CCACTTTTAGAGAGGGTGAAAATCATCAGTTATCATCAGGGCAACAAATTGCTTTCTCCTA	–	0.143	–	0.0527	0.166	0.111	0.148	0.208	0.151	0.0395
46.0 TTAAGAGCAATGTTCACGCAACTTGAAATTATATCTGTGGTCTTCAAATTGTCTTTTGTCA	–	0.109	0.106	–	–	–	0.099	0.157	–	–
25.0 (DMSO control at this site: 1-bp insertion 0.017, MH deletion 0.774, edited 0.143) GGGCCTGAATGGTGTGGACATCTACTCGCTGGTGAGCTGGTGACTGAAAACATTCAGTGGC	0.18	0.183	0.184	0.0836	0.211	0.167	0.199	0.306	0.205	0.0682
23.0 AGAACAAAGCGCTCATATAACGATATGGGGGGTTATGGGGGGTTGAATTGCTTCAGCACGA	–	–	–	–	–	–	0.981	–	–	–
16.0 (DMSO control at this site: 1-bp insertion 0.172, MH deletion 0.29, edited 0.05) CGGACTGCACACATGGGTAGGATCGTGCACGCGAGGTAGGATCGTGCACGCGAAGTTATTC	0.0491	0.0603	0.0612	0.0319	0.079	0.0596	0.0609	0.0951	0.076	0.0437
47.0 (DMSO control at this site: 1-bp insertion 0.095, MH deletion 0.585, edited 0.118) GAGTGGTCCCGAGCCAGGAACTGTGTGTGTTGCAGGGGGGCAGTAACTCCCCAACTCCCTC	0.124	0.13	0.135	0.0496	0.156	0.121	0.151	0.198	0.151	0.0862
31.0 (DMSO control at this site: 1-bp insertion 0.315, MH deletion 0.329, edited 0.026) ACCTCCACAGGCTGGGTGGCCCGGAGGCTGGGCGGCCCGGAGGCTGGGCTGGGCGAGTATC	0.0285	0.0243	0.0286	0.0119	0.0428	0.0286	0.0363	0.0504	0.0355	–
33.0 (DMSO control at this site: 1-bp insertion 0.008, MH deletion 0.771, edited 0.112) CATTAAGAGCAGCTGCCGGCCCCCAAGTGGACAGAGCTGGCCCTGCTGATTCAACAGTGCA	0.133	0.111	0.123	0.0458	0.162	0.115	0.126	0.211	0.163	0.0718
40.0 (DMSO control at this site: 1-bp insertion 0.072, MH deletion 0.192, edited 0.189) GCGAATCAACTGTTCAACAACAGCAGCAGCCACCTGGAGGACTACAGTGGCCTGTCCGTGT	0.203	0.198	0.224	0.0829	0.259	0.184	0.242	0.327	0.271	0.219
18.0 (DMSO control at this site: 1-bp insertion 0.114, MH deletion 0.789, edited 0.094) GCGCAAGTGCATAAGTTTTTCTTAAGGCGTGCCTTTAAGGCGTGCCTTTGTCGGTCCTGGA	0.103	0.109	0.105	0.064	0.111	0.0889	0.116	0.175	0.122	0.0564
